PubChem BioAssay (NCATS)
Records with an inconclusive call do not appear. Active and inactive are the calls of the source. Calls come from the whole dose curve; as a rule, active = well fitted inhibition curve with a large enough effect; inconclusive = small, poorly fitted or top-dose-only effect; inactive = flat fitted curve, though single readings scatter.

System: CRL-7250
Test: qHTS assay to identify novel small-molecules to repurpose for Merkel cell carcinoma treatment (AID 1296009); note: nearly all actives have a fitted effect of over 60% in size
Details: MCC and control cell lines, CellTiter-Glo viability, 72 h; series mostly up to 92 µM; activity change, negative = cytotoxicity: at the top concentration
Procedure, shortened: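 72 hr, 37 degree celsius; NPC 8-pt / MIPE 11-pt dose response; compound pinned in DMSO; CellTiter-Glo, 10 min RT, luminescence; normalized to no-cell and DMSO controls.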

Structure (SMILES)	outcome
CCCC(N[C@@H](C)C(=O)N1[C@H](C(=O)O)C[C@@H]2CCCC[C@@H]21)C(=O)OCC (stereo not given in full)	inactive
CCCCCCc1cccc(NC(=O)[C@H](N)CCP(=O)(O)O)c1	inactive [at 9.27 µM]
COc1cc(C(C)=O)c(OC)c2c1OC(C)(C)C=C2	inactive
CC(=O)OCC1(O)CCC2C(COC3OC(CO)C(O)C(O)C3OC(=O)/C=C/c3ccc(O)cc3)=COC(OC(=O)CC(C)C)C21 (stereo not given)	inactive [at 17.4 µM]
C=C[C@H]1C(O[C@@H]2O[C@H](CO)[C@@H](O)[C@H](O)[C@H]2O)OC=C2C(=O)N3CCc4c([nH]c5ccccc45)C3CC21 (stereo not given in full)	inactive [at 17.4 µM]
C=C1CC[C@H]2[C@@](C)(CCC(O)[C@@]2(C)CO)[C@@H]1C/C=C(/C(=O)O)C(O)CO (stereo not given in full)	inactive
CCn1c(=O)n([C@H]2CCCN(c3nccc(-c4cc5ccccc5o4)n3)C2)c2ccccc21	inactive
COc1cc(/C=C/C(=O)O[C@H]2[C@H](O)[C@@H](CO)O[C@@]2(CO)O[C@H]2O[C@H](COC(=O)c3ccc(O)cc3)[C@@H](O)[C@H](O)[C@H]2O)cc(OC)c1OC	inactive [at 17.4 µM]
O=S(=O)(Nc1cc(Cl)c(Oc2cnc3ccccc3c2)c(Cl)c1)c1ccc(Cl)cc1Cl	inactive
CC(C)CCC[C@@H](C)[C@H]1CC[C@H]2[C@@H]3CC=C4C[C@@H](OC(=O)NCCN(C)C)CC[C@]4(C)[C@H]3CC[C@]12C	inactive
CC(=O)OC[C@@]12[C@H](O)C[C@@H](C)[C@]3(C[C@@H](c4ccoc4)OC3=O)[C@H]1C[C@H](O)C[C@]21CO1	inactive [at 17.4 µM]
CC1C(=O)OCC2=CCN3CCC(OC(=O)C(C)(O)C1(C)O)C23 (stereo not given)	inactive
COc1cc(/C=C/C(=O)O[C@H]2[C@@H]3C=CO[C@@H](O[C@@H]4O[C@H](CO)[C@@H](O)[C@H](O)[C@H]4O)[C@@H]3[C@@]3(CO)O[C@@H]23)ccc1O	inactive [at 17.4 µM]
C=C1CC[C@@H]2[C@@](C)(CO[C@@H]3O[C@H](CO)C(O)[C@H](O)C3O)[C@H](O)CC[C@@]2(C)[C@@H]1CC/C(C)=C/CO (stereo not given in full)	inactive [at 9.27 µM]
CC(=O)OC1C(O)C2C(C)C3=CC(=O)OC3(O)CC2C2(C)CCCC(C)(CO)C12 (stereo not given)	inactive [at 17.4 µM]
C=C1CCC2C(C)(C)C(O)CCC2(C)C1CCC(C)CCOC(C)=O (stereo not given)	inactive
Clc1ncoc1-c1c[nH]c2ccccc12	inactive
COCC1OC(n2cnc3c(=O)[nH]cnc32)C(O)C1O (stereo not given)	inactive
CC1=CC(=O)CC(C)(C)C1CCC(C)O[C@@H]1O[C@H](CO)[C@@H](O)[C@H](O)[C@H]1O (stereo not given in full)	inactive
COc1ccccc1CN[C@H]1CCCN[C@H]1c1ccccc1	inactive
C=C1C[C@]23C[C@H]1CC[C@H]2[C@]1(C)CCC[C@@](C)(C(=O)O)[C@H]1[C@@H]3C(=O)O	inactive
CCC(O)(C(=O)OCc1ccccc1NC(=O)CCC(=O)O)C(C)O (stereo not given)	inactive
O=C(NCc1ccc(F)cc1)C(=O)c1c[nH]c2ccccc12	inactive
On1ncc(C2CCNCC2)c1-c1cccc(-c2ccccc2)c1	inactive
CC1(O)CCC2C(C(=O)O)=COC(OC3OC(CO)C(O)C(O)C3OC(=O)/C=C/c3ccc(O)cc3)C21 (stereo not given)	inactive [at 17.4 µM]
CC1(C)CC[C@]2(C(=O)O[C@@H]3O[C@H](CO)[C@@H](O)[C@H](O)[C@H]3O)CC[C@]3(C)C(=CCC4[C@@]5(C)C[C@@H](O)[C@H](O)[C@@](C)(CO)C5[C@H](O)C[C@]43C)C2[C@@H]1O (stereo not given in full)	inactive [at 17.4 µM]
CC(=O)OC[C@]12[C@H](OC(C)=O)[C@H](OC(=O)c3ccccc3)[C@@H]3[C@@H](OC(C)=O)[C@]1(OC3(C)C)[C@H](C)C[C@H](OC(=O)c1ccccc1)[C@@H]2OC(=O)c1ccccc1	inactive [at 17.4 µM]
Nc1c(-c2ccccc2)nc(Cl)c2c(O)n[nH]c(=O)c12	inactive
C[C@@H]1CC[C@]2(C(=O)O[C@@H]3O[C@H](CO)[C@@H](O)[C@H](O)[C@H]3O)CC[C@]3(C)C(=CCC4[C@@]5(C)C[C@@H](O)[C@H](O)[C@@](C)(C(=O)O[C@H]6[C@H](O)C[C@@]7(C)C(CC[C@]8(C)C7CC=C7[C@H]9[C@](C(=O)O[C@@H]%10O[C@H](CO)[C@@H](O)[C@H](O)[C@H]%10O)(CC[C@@H](C)[C@@]9(C)O)CC[C@]78C)[C@@]6(CO)C(=O)O)C5CC[C@]43C)[C@@H]2[C@]1(C)O (stereo not given in full)	inactive [at 9.27 µM]
COc1c2c(c(C)c3c1C(=O)OC3)OC1(C)CC(O)C(C(C)(C)O)C(C)(CCC(=O)O)C1C2 (stereo not given)	inactive [at 17.4 µM]
